The nature of assay [1]: cAMP Responsive Elements (CRE) small molecule antagonists, cell-based qHTS assay: qHTS cell viability counter screen (AID 2060913). Also: nearly all actives have a fitted effect of over 40% in size. In outline:
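Cytotoxicity counter screen multiplexed with the CRE-bla antagonist read: HEK293T cells in DMEM with dialyzed FBS and 25 mM HEPES were treated 3 hrs under 0.25 uM final NKH477, then viability measured by CellTiter-Glo luminescence.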

Assay [2] is described as follows: cAMP Responsive Elements (CRE) small molecule agonists, cell-based qHTS assay: qHTS cell viability counter screen (AID 2060914).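 Also: viability read after 3 h of compound exposure; nearly all actives have a fitted effect of over 50% in size.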 In outline:
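CRE-bla HEK 293T cells, plated 18 h at 37 °C, were exposed to compounds for 3 h at 37 °C/5% CO2. Viability was then measured in the same wells by CellTiter-Glo luminescence after 30 min at room temperature.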

From PubChem BioAssay (Tox21) come the findings set out here.

Records with an inconclusive call do not appear. A call without a number means that no potency is given here. Calls of active or inactive are those of the source. Calls follow the shape of the dose curve; as a rule, active = well fitted cell-killing curve with a large enough effect in the repeat runs; inconclusive = weak or mixed curves, or effect the other way; inactive = flat fitted curve, though single readings scatter.

For the compound `CC(C)[C@H](N)C(=O)OCCOCn1cnc2c(=O)[nH]c(N)nc21`, the Potency entry in assay [1] and in assay [2] was “inactive” in each case.

Turning to `CCN(CC)C(=O)N1CCN(C)CC1`, the Potency result in assay [1] and in assay [2] was “inactive” each time.

As for `CC(C)(O)c1ccc(CNC(=O)c2cccnc2Oc2ccc3nonc3c2)cc1`, the Potency entry in assay [1] and in assay [2] was “inactive” throughout.

Regarding `CC(=O)OCCOC(C)=O`, the Potency result in assay [1] and in assay [2] was “inactive” in each case.

Turning to `[Cl][Sc]([Cl])[Cl]`, the Potency entry in assay [1] and in assay [2] was “inactive” in each case.

Regarding `O=C(O)c1cn(C2CC2)c2cc(N3CCNCC3)c(F)cc2c1=O`, the Potency result in assay [1] and in assay [2] was “inactive” throughout.

Consider `C=CC(=O)OCC(Br)CBr` (stereo unspecified), for which the Potency entry in assay [1] and in assay [2] was “inactive” in each case.

Regarding `CCCCCC(=O)OCC`, the Potency result in assay [1] and in assay [2] was “inactive” each time.

As to `C[CH2][Ge]([Cl])([CH2]C)[CH2]C`, the Potency entry in assay [1] and in assay [2] was “inactive” in each case.

Consider `Cc1ccc(NC(=O)N(C)C)cc1NC(=O)N(C)C`, for which the Potency entry in assay [1] and in assay [2] was “inactive” throughout.

For the compound `C=CC/C=C/C`, the Potency result in assay [1] and in assay [2] was “inactive” each time.

In the case of `NCCOCCOCCN`, the Potency entry in assay [1] and in assay [2] was “inactive” throughout.

On to `CN(C)C(=O)CNC(=O)Cc1ccccc1`, for which the Potency result in assay [1] and in assay [2] was “inactive” in each case.
